High-throughput results deposited in PubChem BioAssay by National Center for Advancing Translational Sciences (NCATS).
A selection: hits, their analogues and other compounds. The true share with any hit is near 20%.
Cycloheximide cs: affects cycloheximide protein synthesis inhibition readout, counter-screen; 300,000 compounds, 12% hits; max response, %; cell reporter, cycloheximide protein synthesis inhibition counterscreen; in the data active = max response mostly above about 13%, no sharp cut-off; inactive = mostly below about 14%; also: read at 38.3 µM for the half of the compounds with a filed dose; 0% is about no effect
HCMV antiviral: human cytomegalovirus inhibition | HFF cells, HCMV-luciferase reporter, 72 h; stronger effect = lower value | activity change, negative = inhibition, % at 57.5 µM | 410,000 compounds, 4.5% hits; in the data active = activity change below about -60%; inconclusive = no clear call, values can overlap the other calls; inactive = above about -39%; also: % is scaled to controls: 0 for no effect and ±100 for the full control effect
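HFF cells seeded 16 h at 37C, treated with compounds, infected with luciferase-reporter HCMV at MOI 1 PFU/cell; luciferase read at 72 h post infection, normalized to buffer-only and Salinomycin controls.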
Pf growth 48h: inhibits P. falciparum growth in the first generation, 48 h; AID 504832; 310,000 compounds, 5.9% hits; Potency, µM (titrated, usually from 28.7 µM), without a hit: top-dose activity change, negative = inhibition, usual class: inhibitors; P. falciparum luciferase growth in erythrocytes, 48 h; also: potency is read from the fitted curve at half-maximal effect; % is scaled to controls: 0 for no effect and ±100 for the full control effect
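Here the parasites carry a stable luciferase gene and grow inside erythrocytes in Albumax-based RPMI medium with compound for one erythrocytic cycle. Activity is scored as loss of luminescent signal.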
Pf growth 96h: P. falciparum growth inhibition at 96 hour, primary screen for plastid delayed-death inhibitors; 320,000 compounds, 6.9% hits; P. falciparum luciferase reporter growth, 96 h; Potency, µM (top dose mostly 28.7 µM), without a hit: at the top dose activity change, negative = inhibition, usual class: inhibitors; also: potency is read from the fitted curve at half-maximal effect; % is scaled to controls: 0 for no effect and ±100 for the full control effect
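Erythrocytes infected with luciferase-expressing P. falciparum were dispensed at 2% hematocrit and 0.05% parasitemia (final), then incubated with compounds 96 hours at 37 C in 5% CO2. Luminescence after detection reagent addition reported growth.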
Shiga toxin inh: blocks Shiga toxin action in Vero cells. Vero cells, Shiga toxin protein synthesis inhibition reporter. inhibition, % at 38.7 µM. 290,000 compounds, 9.2% hits; in the data active = inhibition mostly above about 28%, no sharp cut-off; inactive = mostly below about 43%; also: 0% is about no effect
* marks the source's active call; other numbers are inactive results; i = inactive; ? = inconclusive; · = no result shown; + = active, no number; ! = not confirmed by another sample; [ ] = remark or other dose. Unless noted, calls follow the shape of the dose curve; as a rule, active = well fitted inhibition curve with a large enough effect; inconclusive = small, poorly fitted or top-dose-only effect, or another doubt; inactive = no such curve, though single readings can be large or run the other way.

SMILES | Cycloheximide cs | HCMV antiviral | Pf growth 48h | Pf growth 96h | Shiga toxin inh
CC(C)(C)c1cc(C(=O)Nc2ccc(F)cc2)n(Cc2ccc(F)cc2)n1 | 26.2* | -91.9* | 10.4µM* | 11.7µM* | 43.4*
CCCN1CCN(C(=O)c2nn(-c3ccc(OC)cc3)c(=O)c3c2c2ccccc2n3C)CC1 | -8.0 | 5.3 | 13.4% | ? | -7.8
CCOC(=O)C(Nc1ccc2ccccc2c1)C(=O)OCC | 74.1* | -34.7 | ? | ? | 80.0*
CC(C)C(=O)NCCc1c[nH]c2ccccc12 | 5.5 | 13.5 | 19.4% | ? | 2.3
O=C(Nc1nnc2n1CCS2)c1cc(C(F)(F)F)cc(C(F)(F)F)c1 | · | 22.1 | · | · | ·
Cc1csc(NC(=O)c2cc3c(s2)CCCC3)n1 | 61.5* | 24.5 | ? | 0.0% | 80.8*
O=C1Nc2ccccc2-n2nnnc2C1N1CCN(c2ccc(C(F)(F)F)cc2[N+](=O)[O-])CC1 (stereo not given) | · | 12.4 | · | · | ·
N#C/C(=C\c1cn(Cc2cccc(F)c2)c2ccccc12)C(=O)NCc1ccco1 | 24.6* | ? | -10.0% | 38.0% | 27.8*
O=C(COc1ccccc1)Nc1c(C(=O)N2CCN(c3ccc(F)cc3)CC2)oc2ccccc12 | · | -106.9* | · | · | ·
O=S(=O)(c1cccc(S(=O)(=O)N2CCC(Cc3ccccc3)CC2)c1)N1CCOCC1 | 2.6 | -8.6 | -28.4% | ? | -3.9
O=S(=O)(Nc1ccc(-c2ccc(N3CCCC3)nn2)cc1)c1ccc(OC(F)(F)F)cc1 | · | 28.3 | · | · | ·
CO[C@H]1CN(C)C(=O)c2cc(NC(=O)C3CCOCC3)ccc2OC[C@H](C)N(Cc2nccs2)C[C@H]1C | · | -19.8 | · | · | ·
C/C(=N/OCO/N=C(\C)c1ccccc1F)c1ccccc1F | -2.0 | -24.2 | -5.1% | 1.65µM* | 12.2
CCCCN(CC)CCCNC(=O)c1cn(-c2ccc(OC)cc2)c(=O)c2ccccc12 | -2.6 | ? | -8.8% | 7.38µM* | -2.1
Cc1ccc(S(=O)(=O)CC(=O)Nc2sc3c(c2C(N)=O)CCCC3)cc1 | · | + | · | · | ·
CC(C)(C)NC(=O)COc1ccc2oc3c(c2c1)CCCC3 | 17.6* | -4.3 | ? | ? | 60.3
CC(=O)C(Sc1ccc2nnc(-c3cccnc3)n2n1)C(C)=O | -7.6 | -29.6 | 8.1% | 1.8% | -11.3
Fc1ccccc1NC(=S)N1CCN(c2ccccn2)CC1 | 11.4 | -9.8 | 26.9% | -5.7% | 10.5
c1ccc(CNc2nc(NCc3ccccc3)c3sccc3n2)cc1 | · | -80.0* | · | · | ·
N#Cc1ccccc1OCC(=O)N1CCN(S(=O)(=O)c2ccc(Cl)cc2)CC1 | · | -35.3 | ? | 10.4µM* | ·
CCCc1nnc(SCC(=O)N2CCCC2)n1Cc1ccco1 | -1.8 | -2.7 | 17.5% | ? | -3.3
CCOc1ccc(NC(=O)c2cc(SC)ccc2Cl)cc1 | 0.5 | ? | 6.7% | 25.5% | -5.1
COc1ccc(NC(=O)C(=O)c2cn(CC(=O)N3CCCC3)c3ccccc23)cc1OC | -2.7 | ? | -24.4% | ? | -6.0
CC(C)OP(=O)(OC(C)C)/C(C=O)=N\Nc1ccc([N+](=O)[O-])cc1 | -2.6 | -90.6* | ? | ? | 26.3
COc1ccc(C2CC(=O)c3cc(-c4nc(-c5cccc([N+](=O)[O-])c5)cs4)c(=O)n(-c4ccccc4C)c3C2)cc1 (stereo not given) | · | 21.2 | · | · | ·
SMILES | Cycloheximide cs | HCMV antiviral | Pf growth 48h | Pf growth 96h | Shiga toxin inh
CC(NC(=S)NC1CCCCC1)C(c1cccs1)N1CCOCC1 (stereo not given) | -2.5 | -37.2 | ? | 8.28µM* | -3.1
C=CCN(c1ccccc1OC)S(=O)(=O)c1cccc(C(=O)NC2=NCCS2)c1 | · | 17.3 | · | · | ·
O=c1[nH]c2ccc(S(=O)(=O)N3CCCCC3)cc2o1 | -5.4 | 5.4 | 8.1% | 10.4µM* | -5.0
CCC(Sc1nc2ccc(N)cc2s1)C(=O)Nc1nccs1 (stereo not given) | 15.5 | 63.6 | · | -14.9% | 10.5
Cc1ccc(S(=O)(=O)C(C#N)c2nc3ccccc3nc2N2CC(C)OC(C)C2)cc1C (stereo not given) | -9.2 | -32.5 | 13.1µM* | ? | -11.2
CSc1ccc(CCNC(=O)C2CCN(c3nc4ccccc4nc3C(F)(F)F)CC2)cc1 | · | 13.1 | · | · | ·
Cn1c(NN=O)nc2ccccc21 | 28.3* | -100.0* | 11.7µM* | ? | 48.5*
Cc1cc(CC(C)C)n(-c2nc3ccccc3c(=O)n2OCC(N)=O)n1 | 25.7* | 16.4 | -19.9% | ? | 104.2*
O=C(O)c1ccc(-n2nc(C(F)(F)F)cc2-c2cccs2)cc1 | 0.6 | -1.6 | -9.3% | -24.2% | 31.4
CCOC(=O)c1c(C)n(-c2ccccc2)c2ccc(OC(=O)c3ccccc3NC(=O)C(C)(C)C)cc12 | · | -93.5* | · | · | ·
CC(=O)c1cccc(Nc2cc(C)nc3nc(Cc4ccccc4)nn23)c1 | · | 17.0 | · | · | ·
Fc1ccccc1/C=N/Nc1nc(-c2ccccn2)nc2ccccc12 | 0.9 | · | 2.33µM* | ? | 0.6
Cc1cc(C(=O)NNC(=O)c2ccc(Cl)cc2Cl)c(C)o1 | · | -22.9 | 15.6% | 21.7% | ·
Nc1c(Cl)ncnc1N/N=C/c1ccc2ccccc2n1 | 69.1* | -97.9* | ? | 3.7µM* | 120.6*
COc1ccc(C(=O)NCCS(=O)(=O)NCc2ccc(F)cc2)cc1 | · | -8.8 | 2.0% | -24.5% | ·
O=C(CSc1nnc(-c2ccccc2)n1Cc1ccco1)Nc1ccc2c(c1)OCCO2 | 12.9 | 44.5 | ? | ? | 48.4*
CCCCOc1ccc(Br)cc1/C(C)=N/NC1=NCCN1 | -5.5 | -100.3* | 4.65µM* | -10.0% | -4.9
